{"source": "PubChem BioAssay (NCATS)", "key": {"[1]": {"molecular_target": "Rap guanine nucleotide exchange factor 3 (Homo sapiens) (UniProt O95398)", "sequence (O95398 whole entry, looked up)": "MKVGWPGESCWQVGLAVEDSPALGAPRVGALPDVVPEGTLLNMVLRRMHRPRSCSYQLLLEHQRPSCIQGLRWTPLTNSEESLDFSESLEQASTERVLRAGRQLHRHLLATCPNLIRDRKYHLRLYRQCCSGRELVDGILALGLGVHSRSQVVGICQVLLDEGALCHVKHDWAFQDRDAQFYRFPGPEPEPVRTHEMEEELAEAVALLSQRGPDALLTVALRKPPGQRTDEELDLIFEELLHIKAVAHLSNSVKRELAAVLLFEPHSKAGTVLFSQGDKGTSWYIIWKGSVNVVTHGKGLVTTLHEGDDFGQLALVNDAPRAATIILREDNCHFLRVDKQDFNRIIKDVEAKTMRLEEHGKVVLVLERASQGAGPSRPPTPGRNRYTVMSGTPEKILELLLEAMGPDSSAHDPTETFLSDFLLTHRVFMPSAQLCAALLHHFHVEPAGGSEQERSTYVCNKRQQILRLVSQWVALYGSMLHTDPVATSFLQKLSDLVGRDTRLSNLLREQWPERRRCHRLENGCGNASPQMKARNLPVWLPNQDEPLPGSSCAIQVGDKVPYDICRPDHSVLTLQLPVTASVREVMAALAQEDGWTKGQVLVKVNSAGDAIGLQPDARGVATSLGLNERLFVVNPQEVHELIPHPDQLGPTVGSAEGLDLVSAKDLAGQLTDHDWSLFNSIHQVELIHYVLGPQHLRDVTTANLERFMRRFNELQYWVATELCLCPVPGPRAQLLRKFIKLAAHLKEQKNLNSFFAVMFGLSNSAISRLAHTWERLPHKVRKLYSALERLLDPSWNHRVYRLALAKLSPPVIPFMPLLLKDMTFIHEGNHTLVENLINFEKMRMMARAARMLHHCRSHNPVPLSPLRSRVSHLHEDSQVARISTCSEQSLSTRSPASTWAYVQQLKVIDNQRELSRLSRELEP", "assay": "Counterscreen qHTS for antagonist of cAMP-regulated guanine nucleotide exchange factor 3 (EPAC1) (AID 1645888);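 note: fluorescence loss as bound BODIPY-GDP is released from Rap1B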", "method_in_brief": "(§1)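 Rap1B-BODIPY-GDP 250 nM + GDP 50 uM; cpds 7-pt, final 9.74 nM–152 uM (activator mode) or from 7.32 nM upwards (inhibitor mode); RT; FI 480/540 nm at 5 and 30 min, then ± cAMP, reread.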"}, "[2]": {"molecular_target": "Rap guanine nucleotide exchange factor 4 (Homo sapiens) (UniProt Q8WZA2)", "sequence (Q8WZA2 whole entry, looked up)": "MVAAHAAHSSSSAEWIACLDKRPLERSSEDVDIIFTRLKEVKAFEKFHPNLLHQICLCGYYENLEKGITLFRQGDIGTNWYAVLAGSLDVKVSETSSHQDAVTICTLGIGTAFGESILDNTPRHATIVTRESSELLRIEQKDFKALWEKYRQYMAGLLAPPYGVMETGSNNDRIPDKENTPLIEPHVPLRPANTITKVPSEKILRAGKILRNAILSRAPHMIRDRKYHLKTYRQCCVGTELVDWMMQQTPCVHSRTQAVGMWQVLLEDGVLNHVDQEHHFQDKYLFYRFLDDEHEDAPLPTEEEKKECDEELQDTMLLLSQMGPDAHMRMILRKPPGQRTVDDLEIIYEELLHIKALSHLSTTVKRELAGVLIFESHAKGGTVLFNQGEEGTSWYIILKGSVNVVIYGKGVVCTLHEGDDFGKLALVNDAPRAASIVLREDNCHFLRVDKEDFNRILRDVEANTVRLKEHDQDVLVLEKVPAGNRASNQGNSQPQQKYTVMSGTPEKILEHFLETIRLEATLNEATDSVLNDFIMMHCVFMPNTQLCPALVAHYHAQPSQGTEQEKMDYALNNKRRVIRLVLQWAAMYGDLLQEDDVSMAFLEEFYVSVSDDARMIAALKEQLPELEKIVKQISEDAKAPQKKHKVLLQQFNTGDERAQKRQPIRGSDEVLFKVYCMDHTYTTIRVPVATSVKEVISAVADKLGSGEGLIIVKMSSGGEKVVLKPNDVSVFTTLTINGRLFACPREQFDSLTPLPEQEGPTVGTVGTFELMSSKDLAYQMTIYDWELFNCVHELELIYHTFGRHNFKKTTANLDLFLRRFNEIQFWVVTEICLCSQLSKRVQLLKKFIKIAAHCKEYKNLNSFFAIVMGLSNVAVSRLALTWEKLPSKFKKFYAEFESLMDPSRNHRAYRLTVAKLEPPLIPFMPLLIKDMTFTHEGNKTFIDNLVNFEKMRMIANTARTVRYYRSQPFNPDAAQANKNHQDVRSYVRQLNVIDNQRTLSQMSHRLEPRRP", "assay": "Confirmatory qHTS for antagonist of cAMP-regulated guanine nucleotide exchange factor 4 (EPAC2) (AID 1645885)"}, "[3]": {"molecular_target": "Rap guanine nucleotide exchange factor 3 (Homo sapiens) (UniProt O95398)", "assay": "Counterscreen qHTS for agonist of cAMP-regulated guanine nucleotide exchange factor 3 (EPAC1) (AID 1645889)", "method_in_brief": "as §1"}}, "note": "Results filed as inconclusive are left out. A call without a number means that no potency is given here. A number with no mark means an inactive call. Active and inactive are the calls of the source. Calls come from the whole dose curve; as a rule, active = well fitted curve in the direction sought with a large enough effect; inconclusive = small, poorly fitted or top-dose-only effect, or another doubt; inactive = no such curve, though single readings can be large; an effect the other way counts as inactive or inconclusive. Throughout, for activation: nearly all actives have a fitted effect of over 40% in size.", "data": [{"smiles": "CN1c2ccsc2/C(=N/Nc2ccccc2)CS1(=O)=O", "values": [{"measurement": "Potency", "setting": "[1]", "value": "inactive"}]}, {"smiles": "O=C(NCc1ccc(OC(F)(F)F)cc1)c1cccc2c1C(=O)c1ccc(N3CCCC3)cc1S2(=O)=O", "values": [{"measurement": "Potency", "setting": "[2]", "value": "inactive"}, {"measurement": "activation", "setting": "[3]", "value": "20% [at 30.8 µM]"}]}, {"smiles": "COc1cc(C)nc(N2CCCC(C(=O)Nc3cc(Cl)ccc3OC)C2)n1", "note": "(centres undefined)", "values": [{"measurement": "Potency", "setting": "[1]", "value": "inactive"}]}]}
